# Data taken from the supplement of paper PMC7411054.
# Where a name gives a salt, the structure may show the parent alone. Unmarked numbers belong to inactive results.
# System: WPMY1-GM130-SQSTM1
# Assay: phenotypically active (imaging signature differs from DMSO and reproducible) at any of 0.3-9 uM (binary (1 = active, 0 = inactive)); higher = active
# Conditions: treatment time: 24 h
# In short: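 After 24 h at 0.3, 1, 3 or 9 µM, with four wells per treatment, fifteen gene-edited A549, HepG2 and WPMY1 reporter lines carrying BFP, GFP and RFP/FusionRed were imaged live. Each well's live-cell features were expressed relative to solvent control wells. Deviation required ≥3 of 4 wells past the 95th percentile of control Euclidean distances, and reproducibility a median replicate Pearson correlation over the 95th percentile of non-replicates. Phenotypic activity rested on both.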
row,Compound,phenotypically active
1,CCOc1cc(N2CCC(O)CC2)ccc1Nc1ncc2c(n1)N(C)c1ccccc1C(=O)N2C,1 (active)
2,Cc1c2oc3c(C)ccc(C(=O)NC4C(=O)NC(C(C)C)C(=O)N5CCCC5C(=O)N(C)CC(=O)N(C)C(C(C)C)C(=O)OC4C)c3nc-2c(C(=O)NC2C(=O)NC(C(C)C)C(=O)N3CCCC3C(=O)N(C)CC(=O)N(C)C(C(C)C)C(=O)OC2C)c(N)c1=O (stereo not drawn) [Actinomycin D],1 (active)
3,Nc1nc2ccc(OC(F)(F)F)cc2s1 [riluzole],0
4,NCCNS(=O)(=O)c1cccc2cnccc12 [H-9 dihydrochloride],0
5,N#Cc1c(NC(=O)c2cccc3ccccc23)sc2c1CCCC2,1 (active)
6,COc1ccc2c(Oc3ccc(NC(=O)c4c(C)n(CC(C)(C)O)n(-c5ccccc5)c4=O)nc3)ccnc2c1,0
7,C[C@@H](c1ncncc1F)[C@](O)(Cn1cncn1)c1ccc(F)cc1F [voriconazole],0
8,CN1C/C(=C/c2ccc(B(O)O)cc2)C(=O)/C(=C/c2ccc(B(O)O)cc2)C1,1 (active)
9,Nc1ccn([C@@H]2O[C@H](CO)[C@@H](O)C2(F)F)c(=O)n1 [gemcitabine],1 (active)
10,Oc1ccc(Nc2nc(-c3ccc(Cl)cc3)cs2)cc1,1 (active)
11,C/C(=C/C(=O)Nc1ccccc1C(=O)O)c1ccc2ccccc2c1,0
12,NCCC(O)(P(=O)(O)O)P(=O)(O)O [pamidronate],0
13,CCN1CCN(c2ccc(Nc3cc(N(C)C(=O)Nc4c(Cl)c(OC)cc(OC)c4Cl)ncn3)cc2)CC1,1 (active)
